About 2,000 (36%) of roughly 5,500 compounds were called active. Another 18% or so got no clear call; they are omitted. Rule as the data show it: active = normalized growth mostly below about 0.91 (no sharp cut-off); inconclusive = no clear call, values can overlap the other calls; inactive = mostly above about 0.92. Some of the results follow.
Test: chemical genetic growth profiling, strain panel (AID 1159580);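 also: tested at 20 µM; growth read once vehicle control cultures reached saturation at 30 °C; 1 = growth at the plate median or of vehicle wells; lower values mean less growth of the strain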
Conditions: growth OD

Measured: normalized growth

CC(=O)S[C@@H]1CC2=CC(=O)CC[C@]2(C)[C@H]2CC[C@@]3(C)[C@@H](CC[C@@]34CCC(=O)O4)C12 (stereo not given in full)
inactive: S. cerevisiae deletion strains, locus YJR043C, strain POL32, hits give low values 1.01 | S. cerevisiae deletion strains, locus YJR066W, strain TOR1, hits give low values 0.981 | S. cerevisiae deletion strains, locus YJR075W, strain HOC1, hits give low values 1.01 | S. cerevisiae deletion strains, locus YKL009W, strain mrt4, hits give low values 1.01 | S. cerevisiae deletion strains, locus YKL068W, hits give low values 1.01 | S. cerevisiae deletion strains, locus YKL085W, strain MDH1 (second series), hits give low values 1.01 | S. cerevisiae deletion strains, locus YKL085W, strain MDH1, hits give low values 1.01 | S. cerevisiae deletion strains, locus YKL160W, strain elf1, hits give low values 1.03 | S. cerevisiae deletion strains, locus YKL190W, strain CNB1, hits give low values 0.995 | S. cerevisiae deletion strains, locus YKR001C, strain vps1, hits give low values 1.03 | S. cerevisiae deletion strains, locus YKR026C, strain gcn3, hits give low values 1.01 | S. cerevisiae deletion strains, locus YKR091W, strain srl3, hits give low values 1.01 | S. cerevisiae deletion strains, locus YLL001W, strain dnm1, hits give low values 1.05 | S. cerevisiae deletion strains, locus YLL026W, hits give low values 1.01 | S. cerevisiae deletion strains, locus YLL041C, strain sdh2, hits give low values 1.01 | S. cerevisiae deletion strains, locus YLR027C, strain aat2, hits give low values 1.02 | S. cerevisiae deletion strains, locus YLR039C, strain RIC1, hits give low values 1.02 | S. cerevisiae deletion strains, locus YLR058C, strain SHM2, hits give low values 1 | S. cerevisiae deletion strains, locus YLR102C, strain apc9, hits give low values 1.02 | S. cerevisiae deletion strains, locus YLR113W, strain HOG1, hits give low values 1.03 | S. cerevisiae deletion strains, locus YLR221C, strain rsa3, hits give low values 0.984 | S. cerevisiae deletion strains, locus YLR258W, strain gsy2, hits give low values 0.997 | S. cerevisiae deletion strains, locus YLR262C, strain YPT6 (second series), hits give low values 1.03 | S. cerevisiae deletion strains, locus YLR262C, strain YPT6, hits give low values 1.04 | S. cerevisiae deletion strains, locus YLR268W, strain sec22, hits give low values 1.03 | S. cerevisiae deletion strains, locus YLR320W, strain mms22, hits give low values 0.975 | S. cerevisiae deletion strains, locus YLR330W, strain CHS5, hits give low values 1.01 | S. cerevisiae deletion strains, locus YLR342W, strain FKS1 (second series), hits give low values 1 | S. cerevisiae deletion strains, locus YLR342W, strain FKS1, hits give low values 1.05 | S. cerevisiae deletion strains, locus YLR357W, strain rsc2, hits give low values 1.06 | S. cerevisiae deletion strains, locus YLR370C, strain arc18, hits give low values 1.02 | S. cerevisiae deletion strains, locus YLR371W, strain rom2, hits give low values 1.03 | S. cerevisiae deletion strains, locus YLR384C, strain iki3, hits give low values 1.01 | S. cerevisiae deletion strains, locus YLR418C, strain cdc73, hits give low values 1.03 | S. cerevisiae deletion strains, locus YML016C, strain PPZ1, hits give low values 1 | S. cerevisiae deletion strains, locus YML032C, strain rad52, hits give low values 1.02 | S. cerevisiae deletion strains, locus YML120C, strain ndi1, hits give low values 1.02 | S. cerevisiae deletion strains, locus YML124C, strain tub3, hits give low values 1.04 | S. cerevisiae deletion strains, locus YMR058W, strain fet3, hits give low values 1.01 | S. cerevisiae deletion strains, locus YMR078C, strain ctf18, hits give low values 1.03 | S. cerevisiae deletion strains, locus YMR125W, strain sto1, hits give low values 1.01 | S. cerevisiae deletion strains, locus YMR129W, hits give low values 1.01 | S. cerevisiae deletion strains, locus YMR205C, strain PFK2, hits give low values 1.02 | S. cerevisiae deletion strains, locus YMR223W, strain ubp8, hits give low values 1.03 | S. cerevisiae deletion strains, locus YMR231W, strain pep5, hits give low values 1.01 | S. cerevisiae deletion strains, locus YMR307W, strain GAS1, hits give low values 0.999 | S. cerevisiae deletion strains, locus YNL067W, strain RPL9B, hits give low values 1.01 | S. cerevisiae deletion strains, locus YNL071W, strain lat1, hits give low values 1.01 | S. cerevisiae deletion strains, locus YNL183C, strain NPR1, hits give low values 0.977 | S. cerevisiae deletion strains, locus YNL209W, strain ssb2, hits give low values 1.01 | S. cerevisiae deletion strains, locus YNL233W, strain BNI4, hits give low values 1.01 | S. cerevisiae deletion strains, locus YNL248C, strain rpa49, hits give low values 0.97 | S. cerevisiae deletion strains, locus YNL250W, strain rad50, hits give low values 1.02 | S. cerevisiae deletion strains, locus YNL271C, strain bni1, hits give low values 1.04 | S. cerevisiae deletion strains, locus YNL298W, strain CLA4, hits give low values 1.04 | S. cerevisiae deletion strains, locus YNL307C, strain MCK1, hits give low values 1.04 | S. cerevisiae deletion strains, locus YNL322C, strain KRE1 (second series), hits give low values 1 | S. cerevisiae deletion strains, locus YNL322C, strain KRE1, hits give low values 1 | S. cerevisiae deletion strains, locus YNR049C, strain mso1, hits give low values 1.01 | S. cerevisiae deletion strains, locus YNR052C, strain pop2, hits give low values 1.02 | S. cerevisiae deletion strains, locus YOL006C, strain TOP1, hits give low values 0.994 | S. cerevisiae deletion strains, locus YOL012C, strain htz1 1.16 | S. cerevisiae deletion strains, locus YOL147C, strain pex11, hits give low values 1.02 | S. cerevisiae deletion strains, locus YOR001W, strain rrp6, hits give low values 1.03 | S. cerevisiae deletion strains, locus YOR061W, strain CKA2, hits give low values 1 | S. cerevisiae deletion strains, locus YOR069W, strain VPS5, hits give low values 1 | S. cerevisiae deletion strains, locus YOR070C, strain gyp1, hits give low values 0.996 | S. cerevisiae deletion strains, locus YOR080W, strain dia2, hits give low values 1.03 | S. cerevisiae deletion strains, locus YOR083W, strain WHI5, hits give low values 1 | S. cerevisiae deletion strains, locus YOR106W, strain vam3, hits give low values 1.04 | S. cerevisiae deletion strains, locus YOR136W, strain idh2, hits give low values 1.03 | S. cerevisiae deletion strains, locus YOR144C, strain elg1, hits give low values 1.01 | S. cerevisiae deletion strains, locus YOR184W, strain ser1, hits give low values 1.03 | S. cerevisiae deletion strains, locus YOR231W, strain MKK1, hits give low values 1.02 | S. cerevisiae deletion strains, locus YOR265W, strain rbl2, hits give low values 1.01 | S. cerevisiae deletion strains, locus YOR270C, strain vph1, hits give low values 0.968 | S. cerevisiae deletion strains, locus YOR290C, strain snf2, hits give low values 0.977 | S. cerevisiae deletion strains, locus YOR316C, strain cot1, hits give low values 1.03 | S. cerevisiae deletion strains, locus YPL051W, strain arl3, hits give low values 1.01 | S. cerevisiae deletion strains, locus YPL078C, strain atp4, hits give low values 1.04 | S. cerevisiae deletion strains, locus YPL106C, strain sse1, hits give low values 0.985 | S. cerevisiae deletion strains, locus YPL240C, strain hsp82, hits give low values 1 | S. cerevisiae deletion strains, locus YPL241C, strain CIN2, hits give low values 1 | S. cerevisiae deletion strains, locus YPL256C, strain CLN2, hits give low values 1.09 | S. cerevisiae deletion strains, locus YPR119W, strain clb2, hits give low values 1.03 | S. cerevisiae deletion strains, locus YPR141C, strain kar3, hits give low values 1.03 | S. cerevisiae deletion strains, locus YPR163C, strain tif3, hits give low values 1.04 | S. cerevisiae deletion strains, locus YPR167C, strain met16, hits give low values 1.03 | S. cerevisiae deletion strains, strain wtn01, hits give low values 1.03 | S. cerevisiae strains, strain wild type, hits give low values 1
